{
  "source": "PubChem BioAssay AID463173",
  "about": "(ICCB-Longwood Screening Facility, Harvard Medical School, 2010)",
  "note": "About 1,700 (3.3%) of roughly 52,000 compounds were called active. The sample holds actives, similar compounds and a random draw of the others, so the mix is not that of the screen. A number with no mark means an inactive call. Cut-off read from the data, not from the text of the source: active = survival mostly below about 52% (no sharp cut-off); inactive = mostly above about 56%.",
  "data": [
    {"tested_on": "Wild type", "assay": "growth inhibition of S. aureus wild type versus tarO mutant, primary screen, teichoic acid synthesis inhibitors, RN4220, OD600 (AID 463173)", "conditions": "S. aureus RN4220 wild type/DeltatarO growth, OD600, 18 h, hits give low values, screened at 18.75 µg/mL (by protocol)", "values": [
      {"smiles": "Cc1nn(C(=O)COc2ccccc2Br)c(C)c1Sc1ccccc1", "survival": "57%"},
      {"smiles": "COC(=O)C1(c2ccccc2)NC(c2ccc(O)cc2)C2C(=O)N(c3ccc4c(c3)OCCO4)C(=O)C21", "note": "(centres undefined)", "survival": "106%"},
      {"smiles": "CCCNC(=O)CN1CCN(c2ccc(NC(=O)c3ccc(OC)cc3)cc2C(=O)O)CC1", "survival": "87%"},
      {"smiles": "CSc1ncc(C(=O)N2CCN(c3ccc(Cl)cc3)CC2)c(C)n1", "survival": "124%"},
      {"smiles": "COC(=O)c1c(NC(=O)Cc2coc3cc(C)ccc23)sc2c1CCC2", "survival": "106%"},
      {"smiles": "CC(Sc1nc(-c2ccccc2)c(C#N)c(=O)[nH]1)C(=O)Nc1ccc(F)cc1", "note": "(centres undefined)", "survival": "91%"},
      {"smiles": "Cc1ccc2nc(COc3ccccc3NC(=O)c3ccccc3F)cc(=O)n2c1", "survival": "80%"},
      {"smiles": "CCCCN(CCCNC(=O)CN1N=C(c2ccc(C)cc2)CCC1=O)c1ccccc1", "survival": "101%"},
      {"smiles": "CC(=O)c1ccc(NS(=O)(=O)c2ccc3[nH]c4c(c3c2)CCCC4)cc1", "survival": "84%"},
      {"smiles": "CC(C)(C)c1cn2ccc3ccccc3c2n1", "survival": "113%"},
      {"smiles": "COc1ccc(C(=O)Nc2cc(-c3nc4ccccc4s3)ccc2OC)cc1", "survival": "5% (active)"},
      {"smiles": "Cc1ccc(C(=O)NC(C)C)cc1C", "survival": "110%"},
      {"smiles": "CCOC(=O)c1ccc(NC(=O)CCn2ccc(C)n2)cc1", "survival": "110%"},
      {"smiles": "CCCCN(CC)CCCNC(=O)c1cc2c(=O)oc3ccc(C)cc3c2s1", "survival": "97%"},
      {"smiles": "Cc1cc(C)cc(NC(=O)COc2cccc3c(=O)n(C)ccc23)c1", "survival": "72%"},
      {"smiles": "CC(C)CC(=O)NCC(c1ccc2c(c1)OCO2)N1CCN(c2ccccc2)CC1", "note": "(centres undefined)", "survival": "77%"},
      {"smiles": "COCCCn1c(=N)c(C(=O)NCc2cccnc2)cc2c(=O)n3cccc(C)c3nc21", "survival": "74%"},
      {"smiles": "Cc1cc(-c2nc3ccccc3s2)ccc1NC(=O)c1cc(Cl)ccc1Cl", "survival": "92%"},
      {"smiles": "CCNC(=O)c1sc2ccccc2c1Cl", "survival": "124%"},
      {"smiles": "O=C(Nc1cc(C(F)(F)F)ccc1Cl)c1cnn(-c2ccccc2)c1-n1cccc1", "survival": "-3% (active)"},
      {"smiles": "COc1ccc(-c2cn3nc(N4CCC(C(=O)Nc5ccc(Cl)cc5C)CC4)sc3n2)cc1", "survival": "78%"},
      {"smiles": "CC(NC(=O)CN1C(=O)c2cccnc2Oc2ccc(Cl)cc21)c1ccccc1", "note": "(centres undefined)", "survival": "74%"},
      {"smiles": "CCOc1ccc(C2C(=O)N(C3CCCCC3)CC(=O)N2CCc2ccccc2)cc1OC", "note": "(centres undefined)", "survival": "117%"},
      {"smiles": "Nc1n[nH]c(CCc2ccccc2)n1", "survival": "121%"},
      {"smiles": "Cc1ccccc1Cn1cnc2nc3c(cc2c1=O)CC(C)CC3", "note": "(centres undefined)", "survival": "0% (active)"},
      {"smiles": "CCOC(=O)c1cc2oc(C)cc2n1CCCN1C(=O)c2ccccc2C1=O", "survival": "-1% (active)"},
      {"smiles": "COc1ccc(OCc2nnc(-c3ccccc3)o2)cc1", "survival": "106%"},
      {"smiles": "O=C(Nc1ccccc1C(=O)OCc1cc(=O)n2c3c(sc2n1)CCCC3)c1cccc(Cl)c1", "survival": "73%"},
      {"smiles": "CCOC(=O)c1c(NC(=O)CCCOc2ccccc2C)sc2c1CCC(C)C2", "note": "(centres undefined)", "survival": "6% (active)"},
      {"smiles": "CC1CCCCN1CC(=O)N1CCN(C(=O)CN2CCCCC2C)CC1", "note": "(centres undefined)", "survival": "106%"},
      {"smiles": "Cc1ccc(Nc2c(-c3ccc(C)cc3)nc3c(C)cccn23)cc1", "survival": "-1% (active)"},
      {"smiles": "COCCNC(=O)Cn1cc(/C=C(\\C#N)C(N)=O)c2ccccc21", "survival": "114%"},
      {"smiles": "CCOc1cc(C(=O)NCCc2csc3nc(-c4ccccc4F)nn23)cc(OCC)c1OCC", "survival": "87%"},
      {"smiles": "Cc1cc(Cl)ccc1NS(=O)(=O)c1c(C(=O)N2CCC(C)CC2)c(C)n(C)c1C", "survival": "14% (active)"},
      {"smiles": "CCC(CC)C(=O)N1c2ccccc2C(C)(c2ccccc2)CC1(C)C", "note": "(centres undefined)", "survival": "-2% (active)"},
      {"smiles": "Cc1ccc(CNC(=O)CCCc2nnc3n(C)c(=O)c4sccc4n23)cc1", "survival": "92%"},
      {"smiles": "CCOCCCNC(=O)C(c1ccc(OC)cc1)N(Cc1ccc2c(c1)OCO2)C(=O)c1ccc(NC(C)=O)cc1", "note": "(centres undefined)", "survival": "69%"},
      {"smiles": "CCc1ccc(NC(=O)Cn2nnc(C(=O)NCc3ccc(C)cc3)c2N)cc1", "survival": "69%"},
      {"smiles": "CCOC(=O)c1c(NC(=O)C2c3ccccc3Oc3ccccc32)sc2c1CCC(CC)C2", "note": "(centres undefined)", "survival": "65%"},
      {"smiles": "COc1ccc(CNC(=O)C(=O)Nc2ccc(OC)cc2OC)cc1", "survival": "80%"},
      {"smiles": "O=C1CCCc2cc(S(=O)(=O)NCC3CCC(C(=O)NCc4ccc(F)cc4)CC3)ccc2N1", "note": "(centres undefined)", "survival": "93%"},
      {"smiles": "COc1cccc(NC(=O)N(Cc2c[nH]c3ccccc23)C2CCCCC2)c1", "survival": "71%"},
      {"smiles": "COc1cccc(OCc2nc3ccccc3n2C)c1", "survival": "84%"},
      {"smiles": "COCCc1nn2c(=O)cc(COC(=O)c3ccccc3C)nc2s1", "survival": "-6% (active)"},
      {"smiles": "O=C(NCCCc1nc2ccccc2n1Cc1ccccc1F)c1ccco1", "survival": "92%"},
      {"smiles": "O=C1CC(c2ccccc2C(F)(F)F)c2c(c3ccccc3[nH]c2=O)O1", "note": "(centres undefined)", "survival": "69%"},
      {"smiles": "Cc1c(C(=O)NCc2ccccc2Br)oc2c1-c1[nH]ncc1CC2", "survival": "82%"},
      {"smiles": "COC(=O)c1c(NC(=O)COc2ccc(Cl)cc2)sc(C)c1C", "survival": "73%"},
      {"smiles": "CC(C)N(Cc1nc(-c2ccc(Cl)cc2)no1)C(=O)c1ccco1", "survival": "76%"},
      {"smiles": "CN(Cc1ccccc1)C(=O)Cn1c(=O)c2cccn2c2ccc(F)cc21", "survival": "81%"},
      {"smiles": "Cc1ccc2nc(Cl)c3cc(C(=O)N4CCCCC4)sc3c2c1", "survival": "-2% (active)"},
      {"smiles": "COc1ccc(C2=C(C)C(=O)N(Cc3ccc(C(=O)NCc4ccccc4C)cc3)S2(=O)=O)cc1", "survival": "66%"},
      {"smiles": "COc1ccc(F)cc1S(=O)(=O)Nc1cccc(-c2ccc(N3CCC(C)CC3)nn2)c1", "survival": "129%"},
      {"smiles": "O=S(=O)(c1cccc2nsnc12)N(CCOc1ccccc1)C1CCCCC1", "survival": "99%"},
      {"smiles": "CCC(C)NC(=O)CCC(=O)N1Cc2ccccc2Oc2ncccc21", "note": "(centres undefined)", "survival": "121%"},
      {"smiles": "Cc1ccc(-c2nc(CS(=O)(=O)CC(=O)N3CCN(c4cccc(C)c4C)CC3)c(C)o2)cc1", "survival": "129%"},
      {"smiles": "Cc1ccccc1NS(=O)(=O)c1ccc2[nH]cc(C(=O)N3CCCC3)c(=O)c2c1", "survival": "99%"},
      {"smiles": "Cc1onc(-c2ccccc2Cl)c1C(=O)Oc1ccc(Br)cc1", "survival": "4% (active)"},
      {"smiles": "Cn1cc(S(=O)(=O)c2ccccc2)c(=O)c2cc(F)c(N3CCN(c4ccccc4)CC3)cc21", "survival": "135%"},
      {"smiles": "CC(C)(C)c1ccc(Cn2c(=N)n(CC(O)c3ccco3)c3ccccc32)cc1", "note": "(centres undefined)", "survival": "53% (active)"},
      {"smiles": "O=C(/C=C/c1cn(CC(O)CN2CCCCCC2)c2ccccc12)c1ccccc1", "note": "(centres undefined)", "survival": "67%"},
      {"smiles": "Cc1ccc(SCC(=O)Nc2ccc3oc(-c4cccc(C)c4)nc3c2)cc1", "survival": "96%"},
      {"smiles": "Cc1ccnc(NC(c2cccc(O)c2)c2ccc3ccc(C)nc3c2O)c1", "note": "(centres undefined)", "survival": "74%"},
      {"smiles": "Cc1ccc(C)c(N2CCN(Cc3nnc(-c4ccccc4)o3)CC2)c1", "survival": "87%"},
      {"smiles": "N#Cc1nc(COc2cccc(Cl)c2)oc1NCCc1ccccc1", "survival": "19%"},
      {"smiles": "Cc1ccc(NC(=O)CN2C(=O)CSc3ccc(S(=O)(=O)N4CCCC4)cc32)cc1F", "survival": "99%"},
      {"smiles": "Cc1ccc(N(C)S(=O)(=O)c2nnc(NC(=O)CC(C)C)s2)cc1", "survival": "87%"},
      {"smiles": "CN(C)c1ccc(-c2nc(-c3cccs3)c(-c3cccs3)[nH]2)cc1", "survival": "65%"},
      {"smiles": "CCOc1ccc(OCC)c(NS(=O)(=O)c2c(C(=O)N3CCC(C)CC3)c(C)n(C)c2C)c1", "survival": "0% (active)"},
      {"smiles": "Cc1ccc2cccc(NC(=O)c3cccc4ccccc34)c2n1", "survival": "-10% (active)"},
      {"smiles": "CCCN1CCN(c2nnc(-n3cccc3C(=O)Nc3cc(Cl)ccc3C)s2)CC1", "survival": "82%"},
      {"smiles": "Cc1cc(-c2ccc(C)c(S(=O)(=O)Nc3ccccn3)c2)on1", "survival": "73%"},
      {"smiles": "N#Cc1c(NC(=O)c2ccco2)sc2c1CCCC2", "survival": "104%"},
      {"smiles": "CCOc1cc(C(=O)N(Cc2nc(-c3ccc(C)cc3)no2)C(C)C)cc(OCC)c1OCC", "survival": "15% (active)"},
      {"smiles": "Cc1ccc(Cl)cc1Nc1nc2ccccc2c2nncn12", "survival": "92%"},
      {"smiles": "CN(C)c1ccc(C(CNS(=O)(=O)c2ccc(F)cc2)N2CCOCC2)cc1", "note": "(centres undefined)", "survival": "83%"},
      {"smiles": "COc1ccc(Cl)cc1NC(=O)c1cc2c(s1)-c1ccccc1OC2", "survival": "80%"},
      {"smiles": "COC(=O)c1cccc2c1NC(c1cccnc1)C1CC=CC21", "note": "(centres undefined)", "survival": "111%"},
      {"smiles": "COc1ccccc1NC(=O)C1=C(C)Nc2c(C(=O)Nc3cccc(C)c3)cnn2C1c1ccccc1Cl", "note": "(centres undefined)", "survival": "-6% (active)"},
      {"smiles": "COc1ccc(C(=O)Nc2cccc(C(=O)OCc3cc(=O)n4nc(C5CC5)sc4n3)c2)cc1", "survival": "111%"},
      {"smiles": "Cc1ccccc1-c1nc(CS(=O)(=O)CC(=O)NCCCc2ccccc2)c(C)o1", "survival": "138%"},
      {"smiles": "CCOCCc1nn2c(=O)cc(COC(=O)Cc3ccccc3)nc2s1", "survival": "-1% (active)"},
      {"smiles": "COC(=O)c1cc2sc(C)cc2n1Cc1cccc(OC)c1", "survival": "0% (active)"},
      {"smiles": "CC(C)Cn1c(C2CC(=O)N(c3ccccc3Cl)C2)nc2ccccc21", "note": "(centres undefined)", "survival": "97%"},
      {"smiles": "O=C(NC1CCCC1)c1ccc2c(=O)n(Cc3ccccc3)c(SCc3ccccc3F)nc2c1", "survival": "-3% (active)"},
      {"smiles": "C=Cc1ccc(Cn2c(C(=O)O)c(CNCc3ccc(F)cc3)c3ccc(C)cc32)cc1", "survival": "68%"},
      {"smiles": "C=CCN1C(=O)C(C)(C)N(C(C)=O)c2ccccc21", "survival": "121%"},
      {"smiles": "Cc1cc(C)c2sc(N3CCN(C(=O)c4ccc(N(C)C)cc4)CC3)nc2c1", "survival": "136%"},
      {"smiles": "Cc1oc2ncnc(N3CCOCC3)c2c1C(=O)NCCc1ccccc1", "survival": "85%"}
    ]}
  ]
}
